Bioassay records deposited in PubChem by National Center for Advancing Translational Sciences (NCATS).
Many of the other results were omitted from the sample, so hits are more common in it than they were.
12-LOX inh – Primary qHTS assay for inhibitors of human arachidonate 12S-lipoxygenase (ALOX12): Round 2; Polyunsaturated fatty acid lipoxygenase ALOX12 (Homo sapiens), P18054; Potency, µM (series often up to 108 µM), for inactives: top-dose activity change, negative = inhibition, most hits filed as inhibitors; purified 12hLO, xylenol orange hydroperoxide absorbance; 580,000 tested, 1.1% active; note: % is set by controls: 0 for no effect and ±100 for the full control effect
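Purified human 12hLO at 150 nM in 25 mM Hepes, 0.01% Triton X-100, pH 7.0, preincubated 15 min at room temperature with compound. Reaction started with 40 uM arachidonic acid, 30 min at room temperature. Hydroperoxide measured by Fe-xylenol orange, 573/405 nm absorbance ratio.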
VDR inhibitor – Inhibitors of the vitamin D receptor (VDR): qHTS; Potency, µM, for the others: max response, negative = inhibition, actives largely listed as inhibitors; AID 504847, 2011; 400,000 tested, 0.93% active; Vitamin D3 receptor (Homo sapiens), P11473; VDR-SRC2-3 peptide fluorescence polarization, 2 h; note: % is set by controls: 0 for no effect and ±100 for the full control effect
Target sequence (P11473 whole entry, looked up): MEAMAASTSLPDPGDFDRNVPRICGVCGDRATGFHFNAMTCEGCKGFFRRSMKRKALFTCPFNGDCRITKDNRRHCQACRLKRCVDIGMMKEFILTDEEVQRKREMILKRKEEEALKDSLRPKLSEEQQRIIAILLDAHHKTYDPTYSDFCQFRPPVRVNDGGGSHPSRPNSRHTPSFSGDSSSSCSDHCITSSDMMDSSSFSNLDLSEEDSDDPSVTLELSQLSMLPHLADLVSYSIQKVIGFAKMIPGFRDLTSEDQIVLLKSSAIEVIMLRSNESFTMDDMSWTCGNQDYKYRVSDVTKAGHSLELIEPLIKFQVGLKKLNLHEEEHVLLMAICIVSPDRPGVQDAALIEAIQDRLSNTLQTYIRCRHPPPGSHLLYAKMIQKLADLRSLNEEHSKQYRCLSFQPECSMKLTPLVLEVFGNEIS
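Fluorescence polarization assay measuring small-molecule disruption of VDR binding to the coregulator peptide SRC2-3. Compounds were pin-transferred (23 nl) into the reagent mix and incubated 2 h at room temperature before reading.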
Glioma ERSR ind – qHTS for Inducers of the Endoplasmic Reticulum Stress Response (ERSR) in Human Glioma: qHTS | 420,000 tested, 0.02% active | U87-MG GRP78 promoter luciferase reporter, 16 h | Potency, µM, without a hit: at the top dose activation, actives largely listed as activators; note: series mostly up to about 76 µM; % of control where 0% means no effect; nearly all actives have a fitted effect of over 35% in size
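ERSR induction read as luciferase luminescence (Bright-Glo, 10 min at room temperature) in stably transfected human U87-MG glioma cells exposed to compounds for 16 h, using GRP78 as sensor.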
G9a block – qHTS Assay for Inhibitors of Histone Lysine Methyltransferase G9a | Histone-lysine N-methyltransferase EHMT2 (Homo sapiens), Q96KQ7 | G9a H3K9 monomethylation, AlphaScreen, 2 h | Potency, µM (doses to about 102 µM), for inactives: at the top dose activity, negative = inhibition, actives largely listed as inhibitors | 350,000 tested, 8.8% active | AID 504332, 2011; note: % is set by controls: 0 for no effect and ±100 for the full control effect; nearly all actives have a fitted effect of over 75% in size
Target sequence (Q96KQ7 913-1193 limits assumed): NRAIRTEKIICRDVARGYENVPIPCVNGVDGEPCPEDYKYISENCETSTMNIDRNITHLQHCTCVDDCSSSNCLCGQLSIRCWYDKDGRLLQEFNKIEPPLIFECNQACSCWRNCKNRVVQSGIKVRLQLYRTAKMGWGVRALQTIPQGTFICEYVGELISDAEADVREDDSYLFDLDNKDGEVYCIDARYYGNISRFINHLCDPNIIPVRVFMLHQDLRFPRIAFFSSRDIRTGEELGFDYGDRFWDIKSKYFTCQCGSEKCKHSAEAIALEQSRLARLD
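Chemiluminescent proximity detection of H3K9 monomethylation, read after 10 min bead incubation in the dark. Reaction: 20 nM G9a, 500 nM biotin-H3K9 peptide, 20 uM SAM cofactor, 2 h, room temperature, following 15 min enzyme-compound preincubation.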
Sfp PPTase inh – qHTS Assay for Inhibitors of Bacillus subtilis Sfp phosphopantetheinyl transferase (PPTase); Potency, µM, without a hit: largest response in the series, negative = inhibition, hits mostly inhibitors; 310,000 tested, 3.5% active; Biochemical Sfp PPTase activity, qHTS; AID 1490, 2009;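 note: the enzyme is Sfp with the accession as filed and its product quenches rhodamine fluorescence; 0% = enzyme reaction without inhibitor and -100% = no enzyme wells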
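Reaction rates are the 30-min fluorescence difference (ex 525, em 598 nm) in wells containing 15 nM Sfp, 5 uM rhodamine-CoA and 12.5 uM BHQ-2-YbbR at pH 7.6 with 10 mM MgCl2.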
An asterisk follows results filed as active; u = inconclusive; x = no result shown; [ ] = dose if it differs, or a comment. Calls come from the whole dose curve; as a rule, active = well fitted curve in the direction sought with a large enough effect; inconclusive = small, poorly fitted or top-dose-only effect, or another doubt; inactive = no such curve, though single readings can be large; an effect the other way counts as inactive or inconclusive. Potency is the fitted concentration of half-maximal effect.

SMILES	12-LOX inh	VDR inhibitor	Glioma ERSR ind	G9a block	Sfp PPTase inh
COc1c(O)c(=O)n2c3ccccc3c3ccnc1c32	-8.3%	9.7%	-0.8%	u	x
O=C1C2C3C=CC(CNS(=O)(=O)c4ccccc4[N+](=O)[O-])(O3)C2C(=O)N1c1ccccc1 (configuration not stated)	-8.2%	-13.4%	1.1%	4.47µM*	28.2µM*
CC(=O)c1ccc(OCc2coc(-c3cccc(F)c3)n2)cc1	44.7µM*	x	x	x	x
Cc1nn(CC(=O)Nc2ccc3c(c2)nc(Cn2ccc4ccccc42)n3C)c(=O)c2ccccc12	20.8%	x	x	x	x
Fc1ccc([C@@H]2Nc3ccccc3[C@@H]3C=CC[C@@H]32)cc1	1.0%	-11.1%	1.3%	2.24µM*	x
CCOc1ccccc1NC(=O)c1c(NCc2cccs2)sc2c1CCCCC2	u	12.8%	-4.3%	u	x
Cc1ccc2cc(COC(=O)c3ccncc3)c(=O)[nH]c2c1	147.6%[57.4 µM]	-3.3%	-2.1%	50.1µM*	-9.0%
COc1ncccc1CNC(=O)Nc1nnc(C)s1	41.6%	x	x	x	x
Cc1ccc(S(=O)(=O)Oc2ccc(Cl)cc2C2C3=C(CCCC3=O)OC3=C2C(=O)CCC3)cc1	-23.2%	x	x	x	x
c1ccc2c(NCc3ccc4c(c3)OCO4)nc(-c3ccncc3)nc2c1	0.9%	x	x	x	x
Cc1cc(C)c2c(N)c(C#N)sc2n1	-1.5%	x	x	x	x
COc1ccc(OC)c(C2C=C(C34CC5CC(CC(C5)C3)C4)NC(=S)N2)c1 (configuration not stated)	31.6µM*	-13.9%	-2.5%	u	-7.9%
COc1ccc(OCc2nn3c(-c4ccccn4)nnc3s2)cc1	0.0%	-8.5%	2.6%	25.1µM*	-21.0%
COc1ccc(NC(=O)c2c(NCc3cccs3)sc3c2CCC(C)C3)c(OC)c1 (configuration not stated)	u	-10.7%	-2.5%	u	x
COc1ccccc1Nc1cc2cc(Br)ccc2c(=O)[nH]1	8.91µM*	-2.3%	7.2%	x	x
Cc1ccccc1-n1c(Cc2cccs2)n[nH]c1=S	u	4.7%	-4.9%	u	u
O=C(NCc1ccncc1)C1c2ccccc2C(=O)N(Cc2ccccc2)C12CCCCC2 (configuration not stated)	65.6%	x	x	x	x
CCCCC1(C)NC(=S)N2N1C(=S)NC2(C)CCCC (configuration not stated)	u	79.4µM*	-1.9%	1.78µM*	56.2µM*
CN1CCN(S(=O)(=O)c2cccc([N+](=O)[O-])c2)CC1	0.2%	0.1%	-7.1%	x	x
Cc1cccc(COCC(Cc2ccccc2)N2CCN(C(=O)c3ccc(C(F)(F)F)cc3)CCC2=O)c1 (configuration not stated)	x	-12.8%	-3.2%	u	-5.5%
Cc1ccc2nc(-c3ccc(Cl)c(NC(=O)c4cc([N+](=O)[O-])ccc4N4CCOCC4)c3)oc2c1	16.2%	x	x	x	x
CCn1nc(C(=O)Nc2ccccc2N2CCCC2)c2ccccc2c1=O	u	-3.5%	-5.9%	25.1µM*	x
CCCOc1ccccc1/C=C1\SC(N)=NC1=O	14.1%	4.7%	-4.5%	18.5%	8.7%
CCc1ccc(Nc2nnc(SCC(=O)NC(=O)CN3CCCC3=O)s2)cc1	-12.1%	-6.6%	-5.7%	6.31µM*	x
COCCOC(=O)c1c(C)nc(SCC(=O)Nc2ccc(OC)cc2)c(C#N)c1-c1ccco1	55.7%	-11.6%	-6.2%	44.7µM*	-6.7%
SMILES	12-LOX inh	VDR inhibitor	Glioma ERSR ind	G9a block	Sfp PPTase inh
Clc1ccc(N2CCN(Cc3ccc(Br)o3)CC2)cc1	0.891µM*	1.1%	-5.3%	12.6µM*	-10.4%
CCOc1ccc(NC(=O)c2c(NCc3sccc3C)sc3c2CCCCC3)cc1	u	u	-4.1%	8.91µM*	x
CCCNc1c(NC(=O)NCc2cccc(OC)c2)c(=O)oc2ccccc12	1.8%	x	x	x	x
O=C(Oc1ccccc1C(=O)Nc1ccccc1)c1ccc(Br)c([N+](=O)[O-])c1	-1.4%	50.1µM*	31.6µM*	-17.2%[59 µM]	1.0%
CC(C)NC(=O)Cc1ccc(-n2c(=O)c3ccccc3n(Cc3ccccc3)c2=O)cc1	3.0%	x	x	x	x
O=C(O)C/C(=C/c1cccc(Br)c1)c1nc2ccccc2s1	28.2µM*	x	x	x	x
CC(Sc1nnc(N)s1)C(=O)NCc1ccc2c(c1)OCO2 (configuration not stated)	69.5%	9.9%	-3.7%	13.8%[12.7 µM]	x
CCOc1ccc(N2C(=O)c3cccnc3C2Nc2ccc(F)cc2)cc1 (configuration not stated)	-11.6%	-23.0%	1.0%	56.2µM*	-17.8%
CC(CCc1ccco1)NC(=O)Nc1cccc(F)c1 (configuration not stated)	-39.8%	-5.1%	-1.0%	50.1µM*	11.1%
O=C(Nc1cc(C(=O)Nc2ccc(S(=O)(=O)O)cc2S(=O)(=O)O)cc(C(=O)Nc2ccc(S(=O)(=O)O)cc2S(=O)(=O)O)c1)Nc1cc(C(=O)Nc2ccc(S(=O)(=O)O)cc2S(=O)(=O)O)cc(C(=O)Nc2ccc(S(=O)(=O)O)cc2S(=O)(=O)O)c1	27.5%	-8.1%	-6.4%	0.0708µM*	6.1%
CCOC(=O)N1CCN(CC(O)COCC2=CCC3CC2C3(C)C)CC1 (configuration not stated)	u	-6.0%	-3.2%	x	79.4µM*
Cn1cccc1-c1cc(C(=O)N/N=C/c2cccc(O)c2)[nH]n1	0.3%	6.1%	5.2%	44.7µM*	-17.8%
CCc1ccc(-n2nc3cc(C)c(NC(=O)c4ccccc4C)cc3n2)cc1	u	-14.5%	3.5%	7.94µM*	x
Cc1ccc(-n2nc(-c3noc(C(=O)N4CCC(c5ccccc5)C4)n3)c(=O)n(C)c2=O)cc1 (configuration not stated)	-9.2%	x	x	x	x
CN(Cc1ccco1)c1nc(-c2cccc(C#N)c2)nc2ccccc12	u	44.7µM*	-1.9%	x	-27.1%
COc1ccccc1Oc1ccc(NC(=O)Cn2ncc3ccc(OC)c(OC)c3c2=O)cc1	67.0%	x	x	x	x
CC(C)(C)c1cc(C[C@H]2CNCC[C@H]2CC(=O)Nc2nccs2)no1	60.6%[176 µM]	x	x	x	x
CCC1CCC(C(=O)NNC(=O)c2cc(-c3ccco3)[nH]n2)CC1 (configuration not stated)	u	4.8%	3.6%	14.1µM*	44.7µM*
CCOc1cccc(C2C(C(=O)c3ccc(C)o3)=C(O)C(=O)N2c2nccs2)c1 (configuration not stated)	0.631µM*	4.0%	2.1%	6.31µM*	56.2µM*
CC1(C(=O)CSc2nc3ccccc3[nH]2)CCC(=O)O1 (configuration not stated)	-0.9%	1.1%	-2.2%	u	-13.6%
COc1cc(NC(=O)COc2coc(CN3CCSCC3)cc2=O)cc(OC)c1	17.8%	x	x	x	x
CC(=O)Nc1ccc(S(=O)(=O)NCC2CCCO2)cc1 (configuration not stated)	115.3%	2.7%	-2.2%	x	x
Cc1ccc(Cn2c(=N)n(CC(O)COc3ccccc3)c3ccccc32)cc1 (configuration not stated)	u	-15.1%	-8.3%	u	22.4µM*
Cn1c(SCC(=O)c2ccccc2F)nnc1C1CC1	0.0%	u	2.7%	u	50.1µM*
